Experimental findings from publication PMC7862700, “An all-to-all approach to the identification of sequence-specific readers for epigenetic DNA modifications on cytosine” are described below.

Common to all, as to assay: DAPPL (digital affinity profiling via proximity ligation, sequencing); 10 mM Tris-HCl pH 7.5, 50 mM NaCl, 1 mM DTT, 4% glycerol, room temperature, 30 min; GST-TFs on glutathione beads, 16-mer random dsDNA library, 0.1% formaldehyde crosslink after washing; high values mean tight binding
Conditions in all cases: protein: recombinant; tags: N-terminal GST; dsDNA, one strand shown

One assay deals with T1, FLI1 (Homo sapiens, UniProt Q01543 1-452).
T1 sequence: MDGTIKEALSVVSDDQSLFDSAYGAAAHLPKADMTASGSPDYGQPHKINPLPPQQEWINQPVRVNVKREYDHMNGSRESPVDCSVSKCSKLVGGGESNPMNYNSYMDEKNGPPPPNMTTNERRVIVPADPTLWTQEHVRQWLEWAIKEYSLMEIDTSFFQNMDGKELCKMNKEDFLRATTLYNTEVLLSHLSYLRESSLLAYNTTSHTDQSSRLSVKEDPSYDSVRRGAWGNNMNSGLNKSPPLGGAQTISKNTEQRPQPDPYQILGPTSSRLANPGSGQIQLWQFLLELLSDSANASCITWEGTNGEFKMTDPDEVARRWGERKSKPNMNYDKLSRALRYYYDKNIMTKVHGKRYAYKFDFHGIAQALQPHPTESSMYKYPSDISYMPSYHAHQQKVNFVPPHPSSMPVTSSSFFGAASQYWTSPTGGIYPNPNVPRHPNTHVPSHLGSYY
The method in brief:
(§1)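 After expression in yeast as GST fusions, human transcription factors were bound to glutathione beads, DNA-barcoded and mixed with a tag-only sample. The pools were incubated with 200 nmole of a 16-mer random double-stranded DNA library in Tris/NaCl/DTT/glycerol buffer (30 min, room temperature), washed and crosslinked with 0.1% formaldehyde. Proximity ligation with BsaI/T4 ligase ran for 1 h at 37 °C, before PCR amplification and sequencing on an Illumina NextSeq500. Binding signal is a hexamer's read frequency for a factor divided by its frequency for the tag-only sample.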

For the next assay, the target named is T2, ELK1 (Homo sapiens, UniProt P19419 1-428).
T2 sequence: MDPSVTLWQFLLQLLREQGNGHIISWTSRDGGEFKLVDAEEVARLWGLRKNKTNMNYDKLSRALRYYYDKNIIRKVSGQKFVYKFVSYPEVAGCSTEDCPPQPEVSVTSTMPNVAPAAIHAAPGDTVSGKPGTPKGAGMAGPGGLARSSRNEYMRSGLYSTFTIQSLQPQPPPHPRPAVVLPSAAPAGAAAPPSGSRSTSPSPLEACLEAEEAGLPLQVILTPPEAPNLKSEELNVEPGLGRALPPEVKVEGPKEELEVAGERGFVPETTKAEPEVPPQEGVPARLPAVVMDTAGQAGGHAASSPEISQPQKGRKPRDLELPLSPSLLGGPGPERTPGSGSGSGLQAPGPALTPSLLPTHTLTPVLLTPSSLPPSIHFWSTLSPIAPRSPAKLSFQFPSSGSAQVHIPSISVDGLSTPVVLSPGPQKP
The essentials:
as §1

A further assay has as its target T3, GABPA (Homo sapiens, UniProt Q06546 1-454).
T3 sequence: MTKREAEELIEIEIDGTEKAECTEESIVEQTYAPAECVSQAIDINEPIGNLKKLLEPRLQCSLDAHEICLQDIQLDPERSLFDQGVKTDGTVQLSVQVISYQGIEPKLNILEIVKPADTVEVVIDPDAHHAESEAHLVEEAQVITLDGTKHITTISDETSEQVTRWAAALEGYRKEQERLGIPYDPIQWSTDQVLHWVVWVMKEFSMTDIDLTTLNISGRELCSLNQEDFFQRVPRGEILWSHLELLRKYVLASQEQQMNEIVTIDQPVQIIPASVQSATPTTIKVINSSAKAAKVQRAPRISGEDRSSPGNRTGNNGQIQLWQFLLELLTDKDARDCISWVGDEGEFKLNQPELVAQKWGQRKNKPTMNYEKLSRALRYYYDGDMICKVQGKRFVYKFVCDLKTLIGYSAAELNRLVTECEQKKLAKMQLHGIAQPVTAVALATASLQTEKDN
The essentials: as §1

The target of another assay is T4, ERG (Homo sapiens, UniProt P11308 1-479).
T4 sequence: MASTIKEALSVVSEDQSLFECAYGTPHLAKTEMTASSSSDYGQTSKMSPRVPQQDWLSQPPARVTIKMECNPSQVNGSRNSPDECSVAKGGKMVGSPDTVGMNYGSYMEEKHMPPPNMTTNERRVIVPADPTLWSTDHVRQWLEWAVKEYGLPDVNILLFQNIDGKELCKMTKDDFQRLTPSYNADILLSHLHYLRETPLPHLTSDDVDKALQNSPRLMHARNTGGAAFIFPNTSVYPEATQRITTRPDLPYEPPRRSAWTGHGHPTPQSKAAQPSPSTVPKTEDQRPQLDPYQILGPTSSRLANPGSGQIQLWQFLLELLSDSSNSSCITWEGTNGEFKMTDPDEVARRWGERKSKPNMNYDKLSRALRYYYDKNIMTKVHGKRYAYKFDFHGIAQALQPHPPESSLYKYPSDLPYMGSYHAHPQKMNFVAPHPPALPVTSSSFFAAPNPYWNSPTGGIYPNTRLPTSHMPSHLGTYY
The method in brief:
as §1

In the next assay the target is ELF1 (Homo sapiens, UniProt P32519 1-619). The method in brief: as §1
Another assay deals with T5, EHF (Homo sapiens, UniProt Q9NZC4 1-300).
T5 sequence: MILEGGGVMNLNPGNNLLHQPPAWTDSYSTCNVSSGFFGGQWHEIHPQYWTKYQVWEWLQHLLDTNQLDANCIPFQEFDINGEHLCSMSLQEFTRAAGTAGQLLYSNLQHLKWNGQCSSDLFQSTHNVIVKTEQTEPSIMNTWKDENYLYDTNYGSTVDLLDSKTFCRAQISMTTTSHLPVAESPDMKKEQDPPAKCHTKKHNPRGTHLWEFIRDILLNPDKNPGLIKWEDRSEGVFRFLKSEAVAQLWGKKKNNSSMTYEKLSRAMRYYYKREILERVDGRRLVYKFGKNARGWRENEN
The essentials: as §1

For another assay, the target named is SPI1 (Homo sapiens, UniProt P17947 1-270). The method in brief: as §1
The target in a further assay is SPIB (Homo sapiens, UniProt Q01892 1-262). The method in brief: as §1
The target of another assay is T6, ELK3 (Homo sapiens, UniProt P41970 1-407).
T6 sequence: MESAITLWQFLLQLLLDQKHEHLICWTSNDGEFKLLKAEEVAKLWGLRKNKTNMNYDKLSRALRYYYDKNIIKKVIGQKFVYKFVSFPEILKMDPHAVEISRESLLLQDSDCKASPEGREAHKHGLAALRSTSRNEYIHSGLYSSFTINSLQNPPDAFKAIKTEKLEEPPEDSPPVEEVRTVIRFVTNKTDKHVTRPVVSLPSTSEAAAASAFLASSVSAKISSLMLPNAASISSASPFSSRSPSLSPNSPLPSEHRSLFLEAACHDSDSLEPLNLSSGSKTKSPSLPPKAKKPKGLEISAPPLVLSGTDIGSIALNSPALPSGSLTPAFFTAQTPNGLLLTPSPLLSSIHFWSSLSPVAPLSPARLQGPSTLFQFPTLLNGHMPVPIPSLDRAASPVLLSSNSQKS
The essentials:
as §1

SPIB, sequence (Q01892 whole entry): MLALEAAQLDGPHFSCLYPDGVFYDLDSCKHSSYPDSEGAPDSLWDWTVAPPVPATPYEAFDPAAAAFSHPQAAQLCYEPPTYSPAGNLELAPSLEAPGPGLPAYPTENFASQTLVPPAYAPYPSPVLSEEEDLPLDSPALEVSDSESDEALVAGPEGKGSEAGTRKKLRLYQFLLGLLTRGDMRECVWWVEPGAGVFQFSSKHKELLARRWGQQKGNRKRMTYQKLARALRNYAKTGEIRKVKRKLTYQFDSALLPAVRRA
ELF1, sequence (P32519 whole entry): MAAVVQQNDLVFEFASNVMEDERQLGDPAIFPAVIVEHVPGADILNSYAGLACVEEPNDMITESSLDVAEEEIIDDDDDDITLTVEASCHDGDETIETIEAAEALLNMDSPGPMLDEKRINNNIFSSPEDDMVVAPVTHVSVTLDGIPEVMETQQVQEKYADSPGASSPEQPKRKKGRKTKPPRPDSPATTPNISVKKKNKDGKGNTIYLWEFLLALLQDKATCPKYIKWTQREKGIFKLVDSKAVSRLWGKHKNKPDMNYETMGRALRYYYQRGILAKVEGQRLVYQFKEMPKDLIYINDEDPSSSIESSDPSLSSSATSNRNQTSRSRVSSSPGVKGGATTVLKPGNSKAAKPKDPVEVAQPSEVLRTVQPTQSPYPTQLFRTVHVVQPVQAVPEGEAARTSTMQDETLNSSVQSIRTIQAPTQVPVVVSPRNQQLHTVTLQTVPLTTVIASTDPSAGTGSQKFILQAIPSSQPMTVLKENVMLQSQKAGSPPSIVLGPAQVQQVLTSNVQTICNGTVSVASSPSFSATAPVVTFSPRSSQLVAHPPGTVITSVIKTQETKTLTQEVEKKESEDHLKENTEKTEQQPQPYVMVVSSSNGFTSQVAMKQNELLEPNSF

Turning to TGACAT, the binding signal with FLI1 is 1.27 fold enrichment (6-mer frequency, TF over GST control); in the assay with ELK1, 1.27 fold enrichment (6-mer frequency, TF over GST control); with GABPA it was 1.31 fold enrichment (6-mer frequency, TF over GST control); in the assay with ERG, 1.19 fold enrichment (6-mer frequency, TF over GST control); in the assay with ELF1, 1.28 fold enrichment (6-mer frequency, TF over GST control); with EHF it was 1.36 fold enrichment (6-mer frequency, TF over GST control). The binding signal with SPI1 was 1.21 fold enrichment (6-mer frequency, TF over GST control); with SPIB it was 1.19 fold enrichment (6-mer frequency, TF over GST control); in the assay with ELK3 it was 1.15 fold enrichment (6-mer frequency, TF over GST control).

Consider GTTTCA, for which the binding signal was 1.34 fold enrichment (6-mer frequency, TF over GST control) with FLI1; 1.27 fold enrichment (6-mer frequency, TF over GST control) with ELK1; 1.35 fold enrichment (6-mer frequency, TF over GST control) in the assay with GABPA; 1.3 fold enrichment (6-mer frequency, TF over GST control) with ERG; 1.4 fold enrichment (6-mer frequency, TF over GST control) with ELF1; 1.3 fold enrichment (6-mer frequency, TF over GST control) with EHF. For the same sequence, the binding signal with SPI1 is 1.32 fold enrichment (6-mer frequency, TF over GST control); in the assay with SPIB, 1.24 fold enrichment (6-mer frequency, TF over GST control); with ELK3 it was 1.44 fold enrichment (6-mer frequency, TF over GST control).

With CTATGA, the binding signal with FLI1 was 1.03 fold enrichment (6-mer frequency, TF over GST control); in the assay with ELK1, 1.13 fold enrichment (6-mer frequency, TF over GST control); with GABPA, 1.18 fold enrichment (6-mer frequency, TF over GST control); with ERG, 1.06 fold enrichment (6-mer frequency, TF over GST control); with ELF1, 1.16 fold enrichment (6-mer frequency, TF over GST control); with EHF, 1.14 fold enrichment (6-mer frequency, TF over GST control). The binding signal with SPI1 is 1.03 fold enrichment (6-mer frequency, TF over GST control); in the assay with SPIB it was 1.13 fold enrichment (6-mer frequency, TF over GST control); in the assay with ELK3, 1.01 fold enrichment (6-mer frequency, TF over GST control).

Turning to CTGCCG, the binding signal with FLI1 is 1.28 fold enrichment (6-mer frequency, TF over GST control); with ELK1, 1.45 fold enrichment (6-mer frequency, TF over GST control); with GABPA, 1.36 fold enrichment (6-mer frequency, TF over GST control); with ERG, 1.26 fold enrichment (6-mer frequency, TF over GST control); in the assay with ELF1 it was 1.34 fold enrichment (6-mer frequency, TF over GST control); with EHF, 1.39 fold enrichment (6-mer frequency, TF over GST control). For the same sequence, the binding signal with SPI1 was 1.22 fold enrichment (6-mer frequency, TF over GST control); with SPIB, 1.41 fold enrichment (6-mer frequency, TF over GST control); with ELK3, 1.27 fold enrichment (6-mer frequency, TF over GST control).

On to CAGCTT, for which the binding signal with FLI1 is 1.2 fold enrichment (6-mer frequency, TF over GST control); with ELK1, 1.27 fold enrichment (6-mer frequency, TF over GST control); in the assay with GABPA, 1.22 fold enrichment (6-mer frequency, TF over GST control); in the assay with ERG, 1.2 fold enrichment (6-mer frequency, TF over GST control); with ELF1, 1.26 fold enrichment (6-mer frequency, TF over GST control); with EHF, 1.22 fold enrichment (6-mer frequency, TF over GST control). The binding signal with SPI1 is 1.19 fold enrichment (6-mer frequency, TF over GST control); in the assay with SPIB it was 1.2 fold enrichment (6-mer frequency, TF over GST control); in the assay with ELK3, 1.3 fold enrichment (6-mer frequency, TF over GST control).

With ATTGCC, the binding signal was 1.28 fold enrichment (6-mer frequency, TF over GST control) with FLI1; 1.27 fold enrichment (6-mer frequency, TF over GST control) in the assay with ELK1; 1.28 fold enrichment (6-mer frequency, TF over GST control) in the assay with GABPA; 1.14 fold enrichment (6-mer frequency, TF over GST control) with ERG; 1.21 fold enrichment (6-mer frequency, TF over GST control) with ELF1; 1.24 fold enrichment (6-mer frequency, TF over GST control) with EHF. Further, the binding signal in the assay with SPI1 is 1.15 fold enrichment (6-mer frequency, TF over GST control); in the assay with SPIB, 1.26 fold enrichment (6-mer frequency, TF over GST control); with ELK3 it was 1.15 fold enrichment (6-mer frequency, TF over GST control).

As for CTTGTG, the binding signal with FLI1 is 1.57 fold enrichment (6-mer frequency, TF over GST control); in the assay with ELK1 it was 1.58 fold enrichment (6-mer frequency, TF over GST control); with GABPA, 1.45 fold enrichment (6-mer frequency, TF over GST control); with ERG it was 1.45 fold enrichment (6-mer frequency, TF over GST control); in the assay with ELF1, 1.46 fold enrichment (6-mer frequency, TF over GST control); with EHF it was 1.44 fold enrichment (6-mer frequency, TF over GST control). In addition, the binding signal in the assay with SPI1 was 1.46 fold enrichment (6-mer frequency, TF over GST control); in the assay with SPIB it was 1.68 fold enrichment (6-mer frequency, TF over GST control); in the assay with ELK3, 1.6 fold enrichment (6-mer frequency, TF over GST control).
